Laboratory results as given in PubChem BioAssay.
A number with no mark means an inactive call.

Experiment: E. coli acrAB mutant growth effects, primary screen, E. coli filamentation inducers, strain DRC39, OD650, 24 h (AID 1178);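 note: growth measured as culture turbidity by optical density at 650 nm; test concentration not given here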
Details: higher = more signal, called active from +8 up or from −8 down

Compound | z-score
CN(C)C(=O)[C@@]1(CCS(=O)(=O)c2ccccc2)N=C(c2ccc(OCCCO)cc2)O[C@H]1c1ccccc1CN=[N+]=[N-] | 1.13
Cc1ccc(S[C@]2(C(=O)NCc3ccccc3)CC(=O)N(C3Cc4ccccc4C3)[C@@H]2c2ccc(CO)cc2I)cc1 | 0.964
C=C(C)[C@@H]1CC=C(C(O)C2C=CC3C(=O)N(C4CCCCC4)C(=O)C3N2Nc2ccc(OC)cc2)CC1 (stereo not given in full) | -0.703
CC(C)(C)N1CC=CC23O[C@@H]4C=CCCOC(=O)C4[C@H]2C(=O)N(CCCO)[C@@H]3C1=O (stereo not given in full) | -1.23
CN(C)C(=O)[C@]1(Cc2ccccc2N=[N+]=[N-])N=C(c2ccc(OCCCO)cc2)O[C@@H]1c1ccccc1CN=[N+]=[N-] | 0.804
COC(=O)[C@@]1(Cc2ccc(OC)cc2)[C@H]2c3cc(C(=O)N4CCCC4)n(Cc4ccc(C)o4)c3C[C@H]2CN1C(=O)c1ccccc1 | 0.0254
[N-]=[N+]=NCc1ccccc1C[C@]1(C(=O)NCCN2CCOCC2)N=C(c2ccc(OCCCO)cc2)O[C@H]1c1ccccc1 | 1.24
CCCCCCC#C[Si](O[C@H](c1ccccc1)c1cn(Cc2cccc(Cl)c2)nn1)(C(C)C)C(C)C | 0.804
COCCOC(=O)N1C(=O)[C@@]2(c3cc(C#CC4(O)CCCCCC4)ccc31)[C@H](C(=O)N1CCN(c3ncccn3)CC1)[C@H]1C(=O)O[C@H](c3ccccc3)[C@H](c3ccccc3)N1[C@@H]2c1ccc(O)cc1 | -0.19
COc1ccc(C(=O)Nc2ccc3c(c2)[C@]2(O[C@@H](CCO)[C@H]([Si](C)(C)c4ccc(OC)cc4)[C@H]2C)C(=O)N3Cc2ccccc2)cc1 | 0.799
COc1ccc([Si](C)(C)[C@@H]2[C@@H](CCO)O[C@]3(C(=O)N(Cc4ccccc4)c4ccc(N5CCCCC5=O)cc43)[C@H]2C)cc1 | -0.277
C#CCNS(=O)(=O)N(C)C | -0.263
COCCCNC(=O)[C@]1(CCS(=O)(=O)c2ccccc2)N=C(c2ccc(OCCCO)cc2)O[C@@H]1c1ccccc1 | 0.604
CC(=O)NCCCC[C@@H]1NC(=O)[C@@H]2C[C@H](C(=O)NCCCC[N+](C)(C)C)[C@H](c3cccc(OCCO)c3)N2C1=O | -0.0845
CCCC[C@@H](O)C1=C(COc2ccccc2)Cn2c(=O)n(-c3ccccc3)c(=O)n2[C@H]1CO | 1.36
C=CCOC(=O)[C@H]1[C@@H]2C(=O)O[C@@H](c3ccccc3)[C@@H](c3ccccc3)N2[C@@H](c2ccc(OCCOC(=O)[C@H]3C[C@H]4C(=O)N[C@@H](CCCCN(C)C)C(=O)N4[C@H]3c3ccc(O)cc3)cc2)[C@]12C(=O)Nc1ccccc12 | 0.172
C=CCNC(=O)[C@H]1[C@@H]2C(=O)O[C@@H](c3ccccc3)[C@@H](c3ccccc3)N2[C@@H](c2ccc(OCCO)cc2)[C@]12C(=O)N(C(=O)OCCOC)c1ccc(C#CC3=CCCCC3)cc12 | -0.178
COC(=O)[C@@]1(Cc2ccccc2)[C@H]2c3cc(C(=O)N4CCCC4)n(Cc4ccc(OC(F)(F)F)cc4)c3C[C@H]2CN1C(=O)c1ccccc1 | -1.22
COc1ccc([Si](C)(C)[C@H]2[C@H](CCn3cc(CCO)nn3)O[C@@]3(C(=O)N(Cc4cccc(N5C(=O)c6cccc7cccc5c67)c4)c4ccccc43)[C@@H]2C)cc1 | 2.38
COC(=O)[C@@]1(Cc2ccc(F)cc2)[C@H]2c3cc(C(=O)N4CCCC4)n(Cc4ccccc4)c3C[C@H]2CN1C(=O)c1ccccc1 | 0.392
CCC[C@@H]1C[C@@]1(CCC)[C@@H](NC(=O)c1ccco1)c1ccc(Cl)cc1 | -0.195
C[C@@]1([C@@H](NC(=O)c2cccs2)c2ccc(-c3ccccc3)cc2)C[C@H]1C1CCCCC1 | 0.0767
O=C1O[C@H](c2ccccc2)[C@H](c2ccccc2)N2[C@H]1[C@@H](C(=O)N1CCN(c3ncccn3)CC1)[C@]1(C(=O)Nc3ccc(C#CCCO)cc31)[C@H]2c1ccccc1OCCO | 0.156
C=C(COC)C(=O)CC[C@H](OC(=O)c1ccccc1-c1ccccc1C(=O)O)c1ccc(CO)o1 | -0.573
COCC(=C=CC[C@@H](O)c1ccccc1OCCO)C[C@@H](O)c1ccccn1 | -0.268
